Several values for one entry are separate records, joined by “and”; a condition that tells them apart may be missing. Equal values may be shown once. In all, about 220,000 compounds went through this assay and about 8,200 (3.7%) were called active. This is one part of a sample in which actives are shown more often than they occur.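 Rule for the calls: active = compounds that reduced the stress-induced luciferase reporter signal by more than about 70% of percent inhibition (limit read from the data); inactive = the rest.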
Assay: inhibitors of CHOP promoter induction, primary screen, cell-based, unfolded protein response, luciferase reporter (AID 2732);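 note: 0% = tunicamycin plus vehicle and 100% = wells without tunicamycin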
Settings: CHO-K1 CHOP-promoter luciferase, tunicamycin-induced, 15-18 h; at 10 µM; stronger effect = higher value
With `O=C(Nc1ccccc1F)c1ccccc1-c1ccccc1` the inhibition was 1.92% (inactive).
With `CC(=O)c1sc(NC(=O)c2ccc(C)cc2)nc1C` the inhibition was -2.78% (inactive).
With `O=[N+]([O-])c1cc(S(=O)(=O)CCCN2CCOCC2)ccc1F` the inhibition was 97.8% (active).
With `Cc1c(NC(=O)C(=O)N/N=C/c2cccs2)c(=O)n(-c2ccccc2)n1C` the inhibition was 9.69% (inactive).
With `Brc1ccc2ncnc(NCc3cccnc3)c2c1` the inhibition was 50.9% (inactive).
For `COCCN(C(=S)Nc1cccc(Cl)c1C)C(C)c1ccco1` (configuration not stated), the inhibition was 42.5% (inactive).
With `COC(=O)C1=C(N)Oc2cc(C)[nH]c(=O)c2C1c1ccc(Cl)cc1` (configuration not stated) the inhibition was -8.98% (inactive).
In the case of `O=C1OC(/C=C/c2ccccc2)=NC/1=C/c1ccco1`, the inhibition is reported as 0.75% (inactive).
For `CCCc1nc(N2CCN(C)CC2)c2sc(=S)n(-c3ccccc3)c2n1`, the inhibition was 74.7% (active).
With `CCc1nc2sc(C(=O)O)c(N)c2c2c1CCCC2` the inhibition was 3.45% (inactive).
With `CCC(C(=O)OCC(=O)Nc1ccccc1-c1ccccc1)c1ccccc1` (configuration not stated) the inhibition was 6.12% (inactive).
With `Cc1ccc(-c2noc(CSc3nnc(-c4ccncc4)n3-c3ccc(F)cc3)n2)cc1` the inhibition was 35.3% (inactive).
In the case of `O=C(Nc1ccccc1N1CCCCC1)c1cccc(F)c1`, the inhibition is reported as 76% (active).
In the case of `COc1ccc2nc(/N=C(\N)NC(=O)Nc3ccccc3)nc(C)c2c1`, the inhibition is reported as 29.8% (inactive).
In the case of `O=C(c1ccco1)N1CCN(CCOc2ccccc2)CC1`, the inhibition is reported as 1.67% (inactive).
For `CC(C)CCN1NC2(CCC(C)CC2)NC1=S` (configuration not stated), the inhibition was -10.5% (inactive).
In the case of `CCN(c1ccccc1)S(=O)(=O)c1ccc(C(=O)Nc2nccs2)cc1`, the inhibition is reported as 31.6% (inactive).
With `CC(CC(=O)Nc1cc(C(F)(F)F)ccc1Cl)c1ccccc1` (configuration not stated) the inhibition was 54.4% (inactive).
In the case of `CC[C@@H](C)[C@@H](C(=O)N1CCN(C(=O)OC(C)(C)C)CC1)n1cc(CCC(=O)O)nn1`, the inhibition is reported as -7.63% (inactive).
With `O=C1/C(=C/c2ccc3c(c2)OCO3)CCC/C1=C\c1ccc2c(c1)OCO2` the inhibition was 10.8% (inactive).
With `N#C/C(=C\N1CCOCC1)S(=O)(=O)c1ccc(Cl)cc1` the inhibition was 21.5% (inactive).
With `CSc1nnc(-c2ccc(C(F)(F)F)cn2)o1` the inhibition was -2.28% (inactive).
In the case of `O=C(Cn1cnc2c(nnn2Cc2ccc(F)cc2)c1=O)NCc1ccc2c(c1)OCO2`, the inhibition is reported as 37.3% (inactive).
In the case of `N=c1c2c(-c3ccccc3)c(-c3ccccc3)oc2ncn1Cc1ccco1`, the inhibition is reported as 92.2% (active).
For `CCC(C)NC(=O)c1c(N)n(/N=C/c2cccs2)c2nc3ccccc3nc12` (configuration not stated), the inhibition was 67.4% (inactive).
For `N#CCc1ccc(OC(=O)c2cccnc2)cc1`, the inhibition was 12.3% (inactive).
For `Cc1cc(NC(=O)OC(C)C)ccc1-c1ccc(NC(=O)OC(C)C)cc1C`, the inhibition was 25.1% (inactive).
In the case of `CCCc1nc2ccccc2c(C(=O)OCC(=O)c2ccc3c(c2)NC(=O)CO3)c1CC`, the inhibition is reported as 102% (active).
With `O=C(NNS(=O)(=O)Cc1ccccc1)c1ccc([N+](=O)[O-])cc1` the inhibition was 0.23% (inactive).
With `O=C(COc1ccc([N+](=O)[O-])cc1Cl)Nn1cnnc1` the inhibition was -0.23% (inactive).
With `O=C(c1c(Cl)cccc1Cl)N1CCN(c2cccc3[nH]ccc23)CC1` the inhibition was 12.1% (inactive).
With `O=C(Nc1cccc(-c2nc3ccccc3[nH]2)c1)c1ccc(C(=O)Nc2cccc(-c3nc4ccccc4[nH]3)c2)cc1` the inhibition was -38.4% (inactive).
For `O=c1c(-c2ccccc2)coc2c(CN3CCOCC3)c(O)ccc12`, the inhibition was -10.6% (inactive).
With `CC1=NN(C(=O)c2ccccc2Br)C(O)(c2cccnc2)C1` (configuration not stated) the inhibition was -24.4% (inactive).
With `CCn1c(CNC(=O)c2ccco2)nnc1SCC(=O)Nc1cccc(F)c1` the inhibition was -0.15% (inactive).
For `Cc1ccc(S(=O)(=O)/N=C(/Nc2ccc3[nH]c(=O)[nH]c3c2)c2ccccc2)cc1`, the inhibition was -16.7% (inactive).
With `CCN(C(=O)COC(=O)c1ccc(COc2ccc3c(C)cc(=O)oc3c2)cc1)C1CCS(=O)(=O)C1` (configuration not stated) the inhibition was -17.9% (inactive).
With `FC(F)(F)c1cc(C(F)(F)F)c2ccc(N3CCN(c4ccccc4)CC3)nc2n1` the inhibition was 96.8% (active).
In the case of `CN(C)S(=O)(=O)c1cccc(-c2nn(-c3ccccc3)cc2/C=C2\SC(=S)N(CC(=O)O)C2=O)c1`, the inhibition is reported as 4.39% (inactive).
For `FC(F)(F)c1cc(-c2ccco2)nc(NCc2ccc(Cl)cc2)n1`, the inhibition was 81.4% (active).
For `FC(F)(F)c1cc(-c2cccs2)nc(NCc2ccco2)n1`, the inhibition was 52.2% (inactive).
In the case of `COC(=O)c1ccc(S(=O)(=O)N(CCO)Cc2ccccc2)n1C`, the inhibition is reported as -4.99% (inactive).
With `Oc1ccc(N=Cc2sc3ccccc3c2Cl)cc1` the inhibition was 81.8% (active).
For `CCOC(=O)N1CCN(C(=O)C2CCN(c3ncnc4c3sc3cccc(F)c34)CC2)CC1`, the inhibition was 85.7% (active).
With `NC(=O)C1(N2CCCCC2)CCN(C(=S)Nc2ccc(Cl)cc2)CC1` the inhibition was 8.9% (inactive).
For `COc1ccc(CNC(=O)CCC(=O)Nc2nnc(C(C)C)s2)cc1`, the inhibition was 11.9% (inactive).
For `Nc1nc(SCCOc2ccccc2)n[nH]1`, the inhibition was -32% (inactive).
For `CCOC(=O)c1nnn2c1nc(N1CCN(c3ccccc3)CC1)c1ccccc12`, the inhibition was 4.43% (inactive).
With `O=P(O)(CN1CCCCCC1)C1Cc2ccccc2C1` the inhibition was 4.35% (inactive).
With `Cc1ccccc1-c1n[nH]c(=S)n1/N=C/c1ccc(-c2ccccc2Br)o1` the inhibition was 72.8% (active).
With `Cc1ccc(C(=O)C[n+]2cc(-c3ccccc3)n3c2CCCCC3)cc1` the inhibition was -15.7% (inactive) and 24.3% (inactive).
With `O=C(NCc1cc(C(F)(F)F)cc(C(F)(F)F)c1)C1CC(c2cccc(F)c2)=NO1` (configuration not stated) the inhibition was 20.1% (inactive).
For `O=C(CCCN1C(=O)/C(=C/c2ccco2)SC1=S)Nc1ccccc1`, the inhibition was 32.2% (inactive).
With `O=C(NC1CCCCC1)c1cc(C2CC2)on1` the inhibition was 1.58% (inactive).
For `c1ccc(-n2cccc2)c(N2CCCCC2)c1`, the inhibition was -6% (inactive).
With `COc1ccc(OC(C)C(=O)NCCc2nc3ccccc3[nH]2)cc1` (configuration not stated) the inhibition was 12.8% (inactive).
For `CC(C)(C)c1cc(NC(=O)NN2CCOCC2)nn1-c1c(Cl)cc(Cl)cc1Cl`, the inhibition was 11.2% (inactive).
For `CCN(CC)S(=O)(=O)c1cc([N+](=O)[O-])ccc1N=Nc1c(O)n(C)c2ccccc12`, the inhibition was 39.2% (inactive).
For `CCOc1cc(C)c(Cl)cc1S(=O)(=O)n1nnc2ccccc21`, the inhibition was 73.7% (active).
With `NC(=O)NC(=O)CSc1nc2cc([N+](=O)[O-])ccc2n1-c1cccc(C(F)(F)F)c1` the inhibition was 76.3% (active).
For `CCN(CC)C(=O)CC(c1ccc2c(c1)OCO2)c1c(OC)cc(OC)c2c(-c3ccccc3)cc(=O)oc12` (configuration not stated), the inhibition was 9.26% (inactive).
With `CN(CC(=O)Nc1ccc(S(=O)(=O)N2CCCC2)cc1)Cc1ccc(Cl)c(Cl)c1` the inhibition was 25.8% (inactive).

Source: PubChem BioAssay AID2732 (Emory University Molecular Libraries Screening Center, 2010)
